Results published in PubChem BioAssay.
The source made the active and inactive calls.
Note: test concentration not given here.

Test: growth effects on S. cerevisiae YJM789 – YJM789 clinical isolate, OD600, 24 h, basal, primary screen (AID 1089);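 note: growth of clinical yeast isolate S. cerevisiae YJM 789 seeded 1000 cells per well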
Conditions: higher = more signal, called active from +8 up or from −8 down
With C=C(COC)C(=O)CC[C@H](OC(C)=O)c1ccc(CO)o1 the z-score was -1.16 (inactive). For COC(=O)C(CC#Cc1ccc2c(c1)[C@]1(C(=O)N2)[C@H](C(=O)NC[C@H](O)c2ccccc2)[C@H]2C(=O)O[C@H](c3ccccc3)[C@H](c3ccccc3)N2[C@@H]1c1ccc(O)cc1)C(=O)OC, the z-score was 0.542 (inactive). In the case of C=C[C@H](OC)[C@@H](O)c1ccc(OC)c(O)c1, the z-score is reported as 0.0615 (inactive). For CC[C@@H](O[Si](C#C[Si](C(C)C)(C(C)C)C(C)C)(C(C)C)C(C)C)c1cn(Cc2cccc(Cl)c2)nn1, the z-score was 0.978 (inactive). With COC(=O)C1=CC(c2ccc(CO)cc2)=CC(C2CC2)N(Cc2cc3c(cc2Br)OCO3)C=C1C(=O)OC (stereo not drawn) the z-score was -0.644 (inactive). With O=C(NCCN1CCOCC1)[C@@H]1c2ccccc2C(=O)N(CC23CC4CC(CC(C4)C2)C3)[C@H]1c1ccc(CO)cc1 the z-score was -0.43 (inactive). With COCCCNC(=O)[C@@]1(CCC(=O)OC(C)(C)C)N=C(c2ccc(OCCCO)cc2)O[C@H]1c1ccccc1 the z-score was 0.241 (inactive). With CN1C2C=C(c3ccc(CO)cc3)C(C3C(=O)N(C(N)=O)C(=O)C32)C1C1CC1 (stereo not drawn) the z-score was -1.07 (inactive). With N#Cc1ccc(NN2C(C(O)c3ccc(B(O)O)cc3)C=CC3CN(c4ccccc4)C(=O)C32)cc1 (stereo not drawn) the z-score was 0.587 (inactive).

Test: S. pombe growth modifiers, basal conditions – strain 972, OD600, 24 h, no modulator, primary screen (AID 1090);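 note: basal condition with compound alone and no growth modifier present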
Conditions: S. pombe 972 growth, higher = more signal, called active from +8 up or from −8 down
In the case of O=C(O)C1=CC[C@H]2C(=O)N(c3ccccc3)C(=O)[C@@H]12, the z-score is reported as 1.38 (inactive). For C=CC[C@H](OC(=O)Nc1ccc(SC)cc1)c1ccc(O)c(F)c1, the z-score was -19.7 (active). In the case of COC(=O)C1(CC(C)C)C=C2C(=C(C)C(=O)C2C)CN1 (stereo not drawn), the z-score is reported as 0.543 (inactive). For [N-]=[N+]=NCc1ccccc1C[C@]1(C(=O)N2CCCCC2)COC(c2ccc(OCCCO)cc2)=N1, the z-score was -1.92 (inactive). In the case of C=C[C@H](C)[C@@H](OC(=O)Nc1ccc(SC)cc1)c1ccc(OCCO)cc1, the z-score is reported as -0.583 (inactive). For COC(=O)Cn1c(C(=O)N(C)C)cc2c1C[C@H]1CN(C(=O)c3ccccc3)[C@@](Cc3ccccc3)(C(=O)OC)[C@@H]21, the z-score was -0.103 (inactive). In the case of O=C1c2ccccc2[C@](Cc2ccccc2I)(C(=O)NCCN2CCOCC2)[C@H](c2ccc(CO)cc2)N1Cc1ccccc1C(F)(F)F, the z-score is reported as -1.06 (inactive). With Cc1ccc(S[C@]2(C(=O)NCCN3CCOCC3)CC(=O)N(C(C)C)[C@@H]2c2ccc(CO)cc2I)cc1 the z-score was -1.75 (inactive). With C=C(CCCC)C(=O)CC[C@H](OC(=O)c1ccccc1-c1ccccc1C(=O)O)c1cccc(OCCO)c1 the z-score was -0.386 (inactive). With [N-]=[N+]=Nc1ccccc1C[C@@]1(C(=O)NCc2ccccc2)N=C(c2ccc(OCCCO)cc2)O[C@@H]1c1ccccc1 the z-score was 0.326 (inactive). In the case of C=CCNC(=O)[C@@H]1[C@H]2C(=O)O[C@H](c3ccccc3)[C@H](c3ccccc3)N2[C@H](c2ccc(OCCO)cc2)[C@@]12C(=O)Nc1ccc(C#CC3=CCCCC3)cc12, the z-score is reported as 1.18 (inactive). With CC(C)C[C@@H]1NC(=O)[C@H]2C[C@@H](C(=O)O)[C@@H](c3cccc(OCCO)c3)N2C1=O the z-score was -0.907 (inactive). For CC(C)c1ccc(NN2C(C(O)C(C)c3ccccc3)C=CC3C(=O)N(c4ccccc4)C(=O)C32)cc1 (stereo not drawn), the z-score was 0.0423 (inactive). For Cc1ccc(S(=O)(=O)N2[C@@H](c3ccccc3)C(C(=O)O)=C[C@H]2C(C)(C)C)cc1, the z-score was -0.273 (inactive). In the case of CCOC(=O)C1=CC[C@@H](c2ccccc2)N(S(=O)(=O)c2ccc(C)cc2)[C@@H]1C#N, the z-score is reported as -2.08 (inactive). With COCCOC(=O)N1C(=O)[C@@]2(c3cc(C#CCC(C(=O)OC)C(=O)OC)ccc31)[C@H](C(=O)N1CCc3cc(OC)c(OC)cc3C1)[C@H]1C(=O)O[C@H](c3ccccc3)[C@H](c3ccccc3)N1[C@@H]2c1ccccc1OCCO the z-score was 1.02 (inactive). With CN(C)CCCC[C@@H]1NC(=O)[C@H]2C[C@@H](C(=O)NCCCCCCNC(=O)CS)[C@@H](c3cccc(OCCO)c3)N2C1=O the z-score was -0.221 (inactive). In the case of COc1cc2c(cc1O)C(C)N(Cc1sc3ccccc3c1Cl)CC2 (stereo not drawn), the z-score is reported as -12.3 (active). In the case of COCCOC(=O)N1C(=O)[C@@]2(c3cc(C#CCC(C(=O)OC)C(=O)OC)ccc31)[C@H](c1ccc(O)cc1)N1[C@H](c3ccccc3)[C@H](c3ccccc3)OC(=O)[C@H]1[C@@H]2C(=O)N1CCc2cc(OC)c(OC)cc2C1, the z-score is reported as -1.01 (inactive).
